HDAC3 inh: HDAC3 deacetylase inhibitors, primary screen, biochemical, fluorescence, cell-free homogeneous. inhibition, % at 8.3 µM. Histone deacetylase 3 (Homo sapiens), O15379. recombinant HDAC3, fluorogenic peptide/trypsin coupled. AID 2718, 2010. actives 0.15% (n = 320,000); in the data active means inhibition above about 26%, passing the limit was not always enough; inconclusive means no clear call, values can overlap the other calls
Target sequence (O15379 whole entry, looked up): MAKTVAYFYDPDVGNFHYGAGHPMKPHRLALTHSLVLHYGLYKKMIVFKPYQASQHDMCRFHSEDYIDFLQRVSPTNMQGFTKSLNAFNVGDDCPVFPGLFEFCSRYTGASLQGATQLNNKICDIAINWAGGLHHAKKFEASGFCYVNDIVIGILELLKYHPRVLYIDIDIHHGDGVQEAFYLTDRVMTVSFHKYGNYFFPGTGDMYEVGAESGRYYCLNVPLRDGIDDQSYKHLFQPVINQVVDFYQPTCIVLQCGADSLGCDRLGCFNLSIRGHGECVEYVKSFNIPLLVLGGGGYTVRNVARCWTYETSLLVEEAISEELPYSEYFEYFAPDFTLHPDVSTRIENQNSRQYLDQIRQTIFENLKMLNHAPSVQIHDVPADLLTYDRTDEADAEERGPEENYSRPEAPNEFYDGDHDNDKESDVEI
NPR1 activator: GC-A stimulated cGMP production enhancers – HEK293 GC-A cells, cGMP TR-FRET, EC30 ANP, primary screen | Atrial natriuretic peptide receptor 1 (Homo sapiens), P16066 | 0% at EC30 ANP, 100% saturating ANP | activation, % at 10 µM | actives 0.14% (n = 370,000) | AID 1671463, 2021; in the data active means activation above about 40%
GC-B act: human GC-B receptor activators, primary screen, HEK293 GC-B cells, cGMP TR-FRET, EC30 CNP; Atrial natriuretic peptide receptor 2 (Homo sapiens), P20594; 0% at EC30 CNP, 100% saturating CNP; activation, % at 10 µM; actives 0.11% (n = 370,000); AID 1920062, 2024;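 active means activation at 10 µM reaching about 35% in either raw or pattern-adjusted values, limit read from the data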
ALR H2O2 inh: inhibitors of human ALR sulfhydryl oxidase, primary screen, biochemical, H2O2 detection, HRP-luminol luminescence, single point; actives 3.8% (n = 290,000); AID 485317, 2010; FAD-linked sulfhydryl oxidase ALR (Homo sapiens), P55789; purified ALR, DTT oxidation; inhibition, % (test concentration not listed);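 active means mean replicate inhibition above about 79%, with every replicate also reaching it, limit read from the data; inconclusive means only one of the two criteria met; inactive means mean below limit and not every replicate reaching it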
* marks the source's active call; other numbers are inactive results. Shown is part of a subset that was picked to be rich in hits.

How did Cc1[nH]c2ccccc2c1SCCNC(=O)c1ccc(Br)o1 do in these assays?
HDAC3 inh: 7; NPR1 activator: -2; GC-B act: -3; ALR H2O2 inh: 78*

How did Cc1ccc(OC(=S)Nc2ccc(O)cc2)cc1 do in these assays?
HDAC3 inh: 6; NPR1 activator: 5; GC-B act: 2; ALR H2O2 inh: 99*

Results for CCOc1ccc(S(=O)(=O)NCCC(=O)N2CCN(C(C)=O)CC2)cc1 ?
NPR1 activator: 1; GC-B act: 5

What do the screens show for `CCOC(=O)C(=NC1CCS(=O)(=O)C1)NNc1ccccc1Cl` (stereo not given)?
HDAC3 inh: 5; NPR1 activator: -7; GC-B act: 1; ALR H2O2 inh: 99*

How did COc1cc(/C=C(\C#N)C(=O)c2ccc(O)c(O)c2)cc(I)c1O do in these assays?
HDAC3 inh: 13; NPR1 activator: -2; GC-B act: -1; ALR H2O2 inh: 99*

What do the screens show for `COC(=O)[C@]12C[C@H](CC(=O)N3CCOCC3)C(=O)N(CCC3=CCCCC3)C1=C[C@H](C1CCCC1)O[C@@H]2C`?
NPR1 activator: -6; GC-B act: 2

What do the screens show for `Cc1ccnc(Nc2nc(-c3c(C)nc4sccn34)cs2)c1`?
HDAC3 inh: 0; NPR1 activator: 32; GC-B act: 37*; ALR H2O2 inh: 18

How did O=C(O)COc1ccccc1/C=C1\SC(=O)N(Cc2ccc(F)cc2)C1=O do in these assays?
HDAC3 inh: 0; NPR1 activator: -6; GC-B act: 1; ALR H2O2 inh: 98*

How did COc1cccc(C2Nc3ccccc3NC3=C2C(=O)CC(C)(C)C3)c1OC (stereo not given) do in these assays?
HDAC3 inh: 5; NPR1 activator: -4; GC-B act: -6; ALR H2O2 inh: 99*

Results for COc1ccc2c(C)cc3n[nH]c(=S)n3c2c1 ?
HDAC3 inh: -15; NPR1 activator: 1; GC-B act: -6; ALR H2O2 inh: 7

Results for CCOC(=O)C1(CCc2ccccc2)CCN(C(=O)CN2CCOC2=O)CC1 ?
HDAC3 inh: -4; NPR1 activator: -5; GC-B act: -3; ALR H2O2 inh: 0

How did Cc1nnc2sc(SCC(=O)Nc3ccc(Br)cc3)nn2c1=O do in these assays?
HDAC3 inh: 4; NPR1 activator: 1; GC-B act: 2; ALR H2O2 inh: 97*

Results for Cc1cc2nc(-c3cccnc3SCC(=O)NCc3ccco3)[nH]c2cc1C ?
HDAC3 inh: -19; NPR1 activator: 5; GC-B act: -7; ALR H2O2 inh: 99*

What do the screens show for `O=C(CSc1nnc2n1CCCCC2)Nc1ccc(N2CCOCC2)cc1`?
HDAC3 inh: -3; NPR1 activator: -2; GC-B act: 0; ALR H2O2 inh: 86*

How did CCOc1ccc(N2C(=O)CC(N3CCc4ccccc43)C2=O)cc1 (stereo not given) do in these assays?
HDAC3 inh: 1; NPR1 activator: 1; GC-B act: 16; ALR H2O2 inh: 10

How did Nc1nc2c(nc(SCc3ccccc3Br)n2C2OC(CO)C(O)C2O)c(=O)[nH]1 (stereo not given) do in these assays?
HDAC3 inh: -1; NPR1 activator: -3; GC-B act: 3; ALR H2O2 inh: 86*

Results for O=C(CSc1cn(CC(=O)N2CCOCC2)c2ccccc12)N1CCOCC1 ?
HDAC3 inh: -7; NPR1 activator: -3; GC-B act: -4; ALR H2O2 inh: -1

Results for O=C(c1nn(-c2ccccc2)c(=O)c2ccccc12)N1CCN(c2ncccn2)CC1 ?
HDAC3 inh: -1; NPR1 activator: 2; GC-B act: 4; ALR H2O2 inh: -5

What do the screens show for `C=CCn1c(NCc2cc(C)ccc2O)nc2ccccc21`?
HDAC3 inh: 4; NPR1 activator: -16; GC-B act: -11; ALR H2O2 inh: 98*

How did O=C(CNC(=O)c1ccc(F)cc1)c1ccc(Cl)cc1 do in these assays?
HDAC3 inh: 1; NPR1 activator: 3; GC-B act: 1; ALR H2O2 inh: -4

Results for COc1cc(/C=C(\C#N)C(=O)NCc2cccs2)ccc1O ?
HDAC3 inh: 14; NPR1 activator: -3; GC-B act: 3; ALR H2O2 inh: 99*

Results for O=C(c1ccc(Cl)s1)N1CCN(c2ccccc2)CC1 ?
HDAC3 inh: 0; NPR1 activator: -3; GC-B act: -6; ALR H2O2 inh: 97*

Results for O=C(c1ccccc1)n1nc(-c2ccccc2)nc1NCc1ccco1 ?
HDAC3 inh: 38*; NPR1 activator: -1; GC-B act: -2; ALR H2O2 inh: 32

How did CCn1c(SCC(=O)Nc2ccc(OC)c(OC)c2)nc2c(c1=O)SCC2 do in these assays?
NPR1 activator: 2; GC-B act: -4; ALR H2O2 inh: 99*

Results for S=c1[nH]nc(-c2ccncc2)n1/N=C/C=C/c1ccco1 ?
HDAC3 inh: 5; NPR1 activator: 0; GC-B act: 1; ALR H2O2 inh: 65

How did c1cncc(Nc2c3ccccc3nc3ccccc23)c1 do in these assays?
HDAC3 inh: -4; NPR1 activator: -53; GC-B act: -22; ALR H2O2 inh: 5

How did O=C(O)c1cccc(-n2c(O)c(C=C3N=c4ccccc4=N3)sc2=S)c1 do in these assays?
HDAC3 inh: 10; NPR1 activator: -2; GC-B act: -6; ALR H2O2 inh: 99*

What do the screens show for `COc1cc(/C=N/NC(=O)c2cccnc2)cc(Br)c1O`?
HDAC3 inh: 2; NPR1 activator: -17; GC-B act: -13; ALR H2O2 inh: 81*

What do the screens show for `O=C(Nc1cccc([N+](=O)[O-])c1)OCc1ccc2c(c1)OCO2`?
NPR1 activator: 3; GC-B act: 10

Results for CCc1c(O)nc(SCC(=O)Nc2ccccc2C)n(-c2ccc(C)cc2)c1=O ?
HDAC3 inh: 3; NPR1 activator: 6; GC-B act: -7; ALR H2O2 inh: inconclusive

How did O=C(O)c1ccc(N/N=C/c2cc(Br)cs2)cc1 do in these assays?
HDAC3 inh: 6; NPR1 activator: 12; GC-B act: -4; ALR H2O2 inh: 98*

What do the screens show for `O=C(Nc1ccc(F)cc1Cl)C1CCCN1S(=O)(=O)c1cccc2cccnc12` (stereo not given)?
NPR1 activator: -1; GC-B act: 6

What do the screens show for `O=C(c1ccc(Cl)cc1)N1CCCC(C(=O)N2CCN(c3ccccc3)CC2)C1` (stereo not given)?
HDAC3 inh: -6; NPR1 activator: -2; GC-B act: -5; ALR H2O2 inh: 57

Results for Cc1ccc(-n2cnc3cc(NCc4cccs4)ccc32)cc1 ?
HDAC3 inh: 1; NPR1 activator: -2; GC-B act: 5; ALR H2O2 inh: 21

Results for CC(CN1CCN(C)CC1)OC(=O)c1cccc(F)c1 (stereo not given) ?
HDAC3 inh: 0; NPR1 activator: 1; GC-B act: -2; ALR H2O2 inh: -20

What do the screens show for `O=C(CSc1nnc(SCc2cccc3ccccc23)s1)N=Nc1c(O)[nH]c2ccccc12`?
HDAC3 inh: 0; ALR H2O2 inh: 11

Results for Cc1ccc(C(C)C)cc1OCCn1cncn1 ?
HDAC3 inh: 10; NPR1 activator: 1; GC-B act: 1; ALR H2O2 inh: -3

Screens deposited in PubChem by several laboratories.
